This is part of a sample that, as a whole, favours compounds with a hit. Of some 79,000 tested, about 15% had one in any assay. Values without a mark were called inactive. Activity calls are given as the source filed them. Cut-off read from the data, not from the text of the source: active = growth inhibition above about 70%; inactive = the rest.
Test: NCI Yeast Anticancer Drug Screen. Data for the bub3 strain (AID 167)
Settings: S. cerevisiae bub3 mutant strain, at 5.0 µM (retest, dose inferred, filed as 0.5), active compounds read high
How it was run: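 Yeast carrying a defined mutation is treated with each compound, and growth is compared with that of vehicle-exposed cells to give inhibition.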

Row | Structure (SMILES) | growth inhibition
1 | c1ccc(Cn2nnc(-c3ccccc3)c2-c2ccccc2)cc1 | 17%
2 | CCOc1ccc2nc(Cl)sc2c1 | 1%
3 | CCOC(=O)c1sc2c(c1O)c(=O)n(-c1ccccc1)c(=S)n2-c1ccccc1 | 47%
4 | O=C(O)c1c[nH]c2cc(Cl)ccc2c1=O | 1%
5 | Cc1cc2c(cc1O)CC[C@@H]1[C@@H]2CC[C@]2(C)[C@@H](O)CC[C@@H]12 | -42%
6 | NC(=O)NOCC1NC(=O)NC1=O (stereo not given) | -3%
7 | CCOC(=O)c1cnc2cc3cccccc3n2c1=O | -2%
8 | CC(CO)CCC(=O)C(C)C1C(=O)CC2CC3CC(O)CCC3(C)CC21C (stereo not given) | 2%
9 | N#CSC#Cc1ccc(C#CSC#N)cc1 | 99% (active)
10 | CCS/C(SC)=C(/c1ccccc1)[P+](c1ccccc1)(c1ccccc1)c1ccccc1 | 99% (active)

Same assay, conditions: S. cerevisiae bub3 mutant strain, at 50.0 µM (retest, dose inferred, filed as 5.0), active compounds read high

Row | Structure (SMILES) | growth inhibition
11 | CCSC1(SCC)C(=O)OC2=C(CCCC2)C1N1CCOCC1 (stereo not given) | 11%
12 | NC(=O)C(CCc1cccc2ccccc12)c1ccccc1 (stereo not given) | 12%
13 | NC(CCCCCC(N)C(=O)O)C(=O)O (stereo not given) | -71%
14 | CN(C)CC(CN(C)C)C(=O)C1CCCCC1 | 98% (active)
15 | O=C1/C(=C/c2ccc([N+](=O)[O-])cc2)Sc2scc(-c3cccc([N+](=O)[O-])c3)[n+]21 | 99% (active)
16 | CC(C)(C)c1cc(C(P(=O)(c2ccccc2)c2ccccc2)P(=O)(c2ccccc2)c2ccccc2)cc(C(C)(C)C)c1O | 93% (active)
17 | COC(=O)c1cc(=O)n(-c2ccccc2C(F)(F)F)c(SC)n1 | 89% (active)
18 | CSC(SC)=C1C(=O)NC(Cc2ccccc2)C1=O (stereo not given) | 34%
19 | c1ccc(C(c2ccccc2)c2ccc3ccccc3n2)cc1 | 58%
20 | CN(C)c1nc(N(C)C)nc([N+](C)(C)C)n1 | -5%
21 | CCCNC(=S)N/N=C(/C)c1nccc2ccccc12 | 78% (active)
22 | OC(CN1CCc2ccccc2C1)c1ccc2ccccc2c1 (stereo not given) | 93% (active)
23 | Nc1nc(N)c2nc(CNc3ccc(C(=O)NC(CCC(=O)O)C(=O)O)cc3)ccc2n1 (stereo not given) | 3%
24 | O=c1c2ccccc2c2ccccc2n1O | 91% (active)
25 | CC(=O)N1c2ccccc2Sc2ccc3ccc(C(=O)CCl)cc3c21 | 97% (active)
26 | CC(NNC(=S)N1CC2CCC(CC2)C1)c1nccc2ccccc12 (stereo not given) | 94% (active)
27 | O=C1O/C(=C(\Cc2ccccc2)c2ccccc2)N(c2ccccc2)C1=O | 13%
28 | S=c1sc2ccccc2n1C=Nc1ccccc1 | 96% (active)
29 | CSc1nc(NC2OC(CO)C(O)C(O)C2O)c(Cl)c(=O)[nH]1 (stereo not given) | 4%
30 | C=CCN1/C(=C\C=C\c2ccc3cc(C)ccc3[n+]2CC=C)C=Cc2cc(C)ccc21 | 98% (active)

Row | Structure (SMILES) | growth inhibition
31 | S=c1[nH]nc(SCc2ccc(Cl)c(Cl)c2)c2[nH]cnc12 | -8%
32 | Nc1ccc(C(=O)/C=C/c2ccccn2)cc1 | 79% (active)
33 | CCOC(=O)C(C(=O)O)(C(c1ccccc1)c1ccccc1)C(c1ccccc1)c1ccccc1 | 98% (active)
34 | CSC(=S)n1nc(-c2ccccc2)c(N=Nc2ccc(Br)cc2)c1-c1ccccc1 | 34%
35 | COc1ccc([N+](=O)[O-])cc1Nc1c2ccccc2nc2ccccc12 | 49%
36 | C=CCN1/C(=C/C=C\c2sc3ccccc3[n+]2CC=C)Sc2ccccc21 | 99% (active)
37 | COc1ccc(/C=C/C(C(=O)O)C(=O)O)cc1 | 88% (active)
38 | CN(C)C(=O)c1cc(Br)cc(-c2ccccc2)c1O | 88% (active)
39 | Cc1cc(N=[N+]=[N-])c2cc(C3CCCCC3)ccc2n1 | 96% (active)
40 | [Cu+2].[O-]/N=C/c1cccc(O)c1[O-].[O-]/N=C/c1cccc(O)c1[O-] | 99% (active)
41 | c1ccc(Cn2nnc(-c3ccccc3)c2-c2ccccc2)cc1 | 96% (active)
42 | CCOc1ccc2nc(Cl)sc2c1 | 97% (active)
43 | CCOC(=O)c1sc2c(c1O)c(=O)n(-c1ccccc1)c(=S)n2-c1ccccc1 | 97% (active)
44 | O=C(O)c1c[nH]c2cc(Cl)ccc2c1=O | -2%
45 | Cc1cc2c(cc1O)CC[C@@H]1[C@@H]2CC[C@]2(C)[C@@H](O)CC[C@@H]12 | -29%
46 | NC(=O)NOCC1NC(=O)NC1=O (stereo not given) | -3%
47 | CCOC(=O)c1cnc2cc3cccccc3n2c1=O | 67%
48 | CC(CO)CCC(=O)C(C)C1C(=O)CC2CC3CC(O)CCC3(C)CC21C (stereo not given) | 85% (active)
49 | N#CSC#Cc1ccc(C#CSC#N)cc1 | 98% (active)
50 | CCS/C(SC)=C(/c1ccccc1)[P+](c1ccccc1)(c1ccccc1)c1ccccc1 | 100% (active)

Reference: PubChem BioAssay (NCI)
